The results in this text go back to PubChem BioAssay (EPA / NIEHS).

The term AC50 denotes the midpoint of the concentration-response curve, whichever way the signal moves.

Assay [1] can be described thus: TOX21_p53_BLA_p4_viability: Viability Assessment in the Tox21 HCT-116 p53 Agonism Beta-lactamase Assay, Phase 4 (AID 2283597).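 Further: hits lower the luminescence signal meaning cytotoxicity.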 A digest of the protocol:
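Cytotoxicity as reduced cellular ATP (CellTiter-Glo luminescence, 30 min room temperature), measured in the same wells following the CCF4 FRET p53 reading. Human HCT-116 cells received compounds in DMSO (217-fold dilution) for 16 h.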

Assay [2] addresses Cellular tumor antigen p53 (Homo sapiens) (UniProt P04637). In words: TOX21_p53_BLA_p5_ratio: Tox21 HCT-116 p53 Agonism Beta-lactamase Assay, Ratio, Phase 5 (AID 2283599). A digest of the protocol: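 Beta-lactamase reporter ratio (blue 460 nm over green 530 nm, 405 nm excitation) after 2 h CCF4-AM loading, in HCT-116 cells exposed 16 h at 37 C to compounds pinned at 217-fold dilution. Increases relative to DMSO baseline scored.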

Assay [3] in a line: TOX21_p53_BLA_p5_viability: Viability Assessment in the Tox21 HCT-116 p53 Agonism Beta-lactamase Assay, Phase 5 (AID 2283600). A digest of the protocol:
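Viability came from CellTiter-Glo ATP luminescence, read after 30 min at room temperature. Before this, HCT-116 p53-bla cells (4000/well) had 16 hours of compound exposure at 37C, with DMSO stocks diluted 217-fold on transfer.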

A short description of assay [4]: Tanguay_ZF_120hpf_MORT_legacy: (Legacy) Oregon State University Tanguay Lab 120 Hour Post-fertilization zebrafish Assay for Mortality (AID 2283633).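 On AC50: fitted as increase in binary mortality versus DMSO negative control.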 Summed up: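 Static waterborne exposure from 6 to 120 hpf at 28C of single dechorionated wild-type (5D) embryos per well, 0.64% DMSO final. Death recorded present/absent by brightfield at 24 and 120 hpf.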
The nature of assay [5]: Tanguay_ZF_120hpf_EYE_legacy: (Legacy) Oregon State University Tanguay Lab 120 Hour Post-fertilization zebrafish Assay for Eye Malformation (AID 2283636).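 Further: binary presence or absence of eye malformation scored by brightfield in 120 hpf larvae.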 A digest of the protocol: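 Binary brightfield scoring of eye defects at 120 hpf after static exposure from 6 hpf of single pronase-dechorionated wild-type embryos (28C, 0.64% DMSO). Non-mortality endpoints omitted where embryos died; fit vs DMSO.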

Assay [6] in a line: Tanguay_ZF_120hpf_SNOU_legacy: (Legacy) Oregon State University Tanguay Lab 120 Hour Post-fertilization zebrafish Assay for Snout Malformation (AID 2283637). A digest of the protocol:
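Binary snout-malformation call at 120 hpf in wild-type 5D embryos, chorion removed by pronase, under static exposure from 6 hpf at 28C (0.64% DMSO). Embryos dying by 24 or 120 hpf excluded.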

Assay [7] has as its target Cellular tumor antigen p53 (Homo sapiens) (UniProt P04637). The experiment in a line: TOX21_p53_BLA_p4_ratio: Tox21 HCT-116 p53 Agonism Beta-lactamase Assay, Ratio, Phase 4 (AID 2283601). Summed up: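 Signal is the blue/green (460nm/530nm) ratio of cleaved versus uncleaved CCF4-AM substrate, read after 2 h substrate loading. Cells were HCT116 carrying the p53-responsive beta-lactamase reporter, dosed 16 h at 37C, 5% CO2; CellTiter-Glo measured in parallel.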

The nature of assay [8]: Tanguay_ZF_120hpf_YSE_legacy: (Legacy) Oregon State University Tanguay Lab 120 Hour Post-fertilization zebrafish Assay for Yolk Sac Edema (AID 2283634).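 On AC50: actives raise the incidence of yolk sac edema above the DMSO baseline.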 Summed up: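 Presence or absence of yolk sac edema was recorded at 120 hpf in surviving larvae. These were wild-type Tropical 5D embryos, chorion removed at 4 hpf, held in static exposure at 28C from 6 hpf with 0.64% DMSO vehicle.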

The nature of assay [9]: Tanguay_ZF_120hpf_JAW_legacy: (Legacy) Oregon State University Tanguay Lab 120 Hour Post-fertilization zebrafish Assay for Jaw Malformation (AID 2283638).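 On AC50: active means more embryos with jaw malformation than DMSO controls.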 Summed up:
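Binary jaw-malformation call at 120 hpf by brightfield microscopy. Embryos (Tropical 5D strain, chorion removed at 4 hpf) were dosed statically at 6 hpf, one per well, at 28C with 0.64% DMSO. Embryos that died were not scored.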

Assay [10] in a line: Tanguay_ZF_120hpf_AXIS_legacy: (Legacy) Oregon State University Tanguay Lab 120 Hour Post-fertilization zebrafish Assay for Body Axis Malformation (AID 2283635).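 On AC50: potency for an increased fraction of larvae scored with body axis malformation.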 A digest of the protocol:
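Binary scoring of axis defects at 120 hpf under brightfield, fitted positive versus DMSO. Tropical 5D embryos, chorion removed by pronase at 4 hpf, were singly exposed in sealed, dark plates at 28C from 6 hpf; DMSO 0.64% final.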

Inconclusive results are not listed. Calls of active or inactive are those of the source. How the source made its calls: active means hit-call score of the fitted dose curve at least 0.9, where 1 is the maximum; inconclusive means response in the unintended direction; inactive means score below 0.9.

Sequence of Cellular tumor antigen p53 (Homo sapiens) (P04637 whole entry, looked up): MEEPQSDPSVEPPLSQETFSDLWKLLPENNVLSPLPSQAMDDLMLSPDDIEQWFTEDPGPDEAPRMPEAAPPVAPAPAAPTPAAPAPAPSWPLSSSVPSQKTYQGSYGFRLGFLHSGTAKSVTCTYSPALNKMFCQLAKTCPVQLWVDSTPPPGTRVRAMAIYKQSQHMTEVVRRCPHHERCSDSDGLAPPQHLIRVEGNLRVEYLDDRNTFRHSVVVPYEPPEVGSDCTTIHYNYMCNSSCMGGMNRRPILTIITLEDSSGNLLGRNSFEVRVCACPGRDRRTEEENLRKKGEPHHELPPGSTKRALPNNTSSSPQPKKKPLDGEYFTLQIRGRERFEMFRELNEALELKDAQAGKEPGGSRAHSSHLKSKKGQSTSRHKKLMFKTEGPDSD

As for `CC(=O)C(C)=CC1C(C)=CCCC1(C)C` (configuration not stated), the call in assay [1], in assay [2], in assay [3], in [4], in assay [5] and in assay [6] was inactive.

For the molecule `CC1(C)CC(N=C=O)CC(C)(CN=C=O)C1` (configuration not stated), the call in assay [1], in assay [2], in [3], in [7], in [4] and in assay [8] was inactive. Moreover, the call in assay [6] and in assay [9] was inactive.

Consider `CCCCC(CC)COC(=O)CC(C(=O)OCC(CC)CCCC)S(=O)(=O)O` (configuration not stated), for which the figures for the half-maximal activity concentration (AC50) in [1], in [2] and in [3] were 50.1 µM (active) [middle of 4 runs], 79.2 µM (active) [middle of 4 runs] and 62.1 µM (active) [middle of 4 runs], respectively. Besides, the outcome in assay [4], in assay [8], in assay [10], in assay [5], in assay [6] and in assay [9] was inactive.

With `COCCOC[C@H](CC1(C(=O)NC2CCC(C(=O)O)CC2)CCCC1)C(=O)Oc1ccc2c(c1)CCC2` (some centres not stated), the molecule was called inactive in [1], in [2], in [4], in assay [8], in [5] and in assay [6]. The outcome in [9] was inactive.

Take `Cc1nc(-c2ccc3c(c2)CCN(CCC2CCC(NC(=O)/C=C/c4ccc(F)cc4)CC2)CC3)no1` (configuration not stated): the outcome in [1], in assay [3], in [4], in assay [8], in [5] and in [6] was inactive. The call in assay [9] was inactive. For the same molecule, in assay [2], the concentration at half-maximal activity (AC50) was 37.9 µM (active).

For `Cc1cccc(Nc2cc(Cl)nc(SCC(=O)O)n2)c1C`, the call in [1], in assay [2], in [4], in assay [8], in [5] and in [6] was inactive. In addition, the outcome in assay [9] was inactive.

With `CNCc1cc(F)ccc1Oc1ccc(Cl)c(Cl)c1`, the result in assay [1], in [2], in assay [3], in [4], in assay [8] and in assay [6] was inactive. The result in assay [9] was inactive. In addition, the AC50 in assay [7] is 64.4 µM (active).

Regarding `CC=Cc1ccc(O)c(OC)c1`, the molecule was called inactive in assay [1], in [2], in assay [3], in assay [4], in assay [8] and in assay [10]. For the same molecule, the molecule was called inactive in [5] and in assay [9].

Turning to `CC(C)c1ccc(C(=O)N=C(N)N)cc1S(C)(=O)=O`, the molecule was classed as inactive in assay [1], in assay [2], in assay [3], in [4], in [8] and in assay [5]. Also, the molecule was called inactive in assay [6] and in [9].

With `Cc1ccc(C)c(O)c1C`, the molecule was called inactive in assay [1], in assay [2], in assay [7], in [4], in [8] and in [10]. For the same molecule, the outcome in assay [5], in [6] and in assay [9] was inactive.

On to `CCCCCC(=O)O`, for which the result in assay [1], in assay [2], in assay [4], in assay [8], in [5] and in [6] was inactive. Also, the call in [9] was inactive.

Regarding `CCCCc1ccc2c(n1)[C@@H](c1ccc(OC)cc1C[C@H](C)C(=O)O)[C@H](C(=O)O)[C@H]2c1ccc2c(c1)OCO2`, the molecule was classed as inactive in [1], in assay [2], in [4], in assay [8], in [10] and in assay [5]. In addition, the call in [6] and in assay [9] was inactive.

Consider `O=[N+]([O-])C(CO)(CO)CO`, for which the outcome in assay [1], in assay [2], in [3], in assay [4], in assay [8] and in assay [5] was inactive. The outcome in assay [6] and in assay [9] was inactive.

In the case of `CC(C)(C)c1cc(O)c(C(C)(C)C)cc1O`, the half-maximal activity concentration (AC50) in assay [1] was 69 µM (active); in assay [2] it was 90.5 µM (active); in assay [4] it was 11 µM (active); in [8], 25.7 µM (active); in [10] it was 25.7 µM (active); in [6], 35.6 µM (active). The AC50 in assay [9] is 47.5 µM (active). Besides, the molecule was classed as inactive in [3] and in [5].

As for `Cc1ccc(N(C)C)cc1`, the molecule was classed as inactive in assay [1], in [2], in [3], in [7], in assay [4] and in assay [8]. For the same molecule, the outcome in assay [5], in assay [6] and in assay [9] was inactive.

For `COc1ccc2c(c1)c(CC(=O)O)c(C)n2C(=O)c1ccc(Cl)cc1`, the result in assay [1], in assay [2], in [3], in assay [7], in assay [4] and in [5] was inactive. Moreover, the molecule was called inactive in [6].

Regarding `Cc1cccc([N+](=O)[O-])c1C`, the call in assay [1], in assay [2], in assay [3], in [4], in assay [8] and in assay [5] was inactive. The call in assay [6] and in assay [9] was inactive.

In the case of `CCCc1cc(=O)[nH]c(=S)[nH]1`, the outcome in assay [1], in assay [2], in assay [3], in assay [8], in assay [10] and in assay [5] was inactive. Besides, the outcome in assay [6] and in assay [9] was inactive.

Take `COc1ccc(C)cc1N`: the call in [1], in assay [2], in assay [7], in assay [4], in assay [8] and in [10] was inactive. The molecule was called inactive in assay [6] and in assay [9].

Regarding `Clc1cc(Cl)c(Cl)cc1Cl`, the molecule was called inactive in assay [1], in assay [2], in assay [3], in assay [4], in assay [5] and in assay [9].

Consider `COCCOCCOC`, for which the result in [2], in assay [3], in assay [7], in [4], in [8] and in assay [10] was inactive. The molecule was classed as inactive in assay [5] and in assay [6].

In the case of `CCCCCCCCCCCCCCCC`, the molecule was called inactive in [4], in assay [8], in assay [10], in assay [5], in assay [6] and in assay [9].

With `CCCCCCCCCCCC(=O)OC`, the result in assay [2], in [3], in [4], in [8], in assay [10] and in [5] was inactive. Moreover, in assay [6], the molecule was classed as inactive.
